From the supplement of paper PMC10338343
± gives the standard deviation.

Test system: EfPiwi piRISC loaded with L1MC piRNA (26 nt)
Assay: pre-steady-state target cleavage rate (min^-1); auxiliary factor: 500 nM Ephydatia muelleri Gtsf1; guide: L1MC piRNA 5'p-UAACUAAAUACUAUGCAAGCUGUAGG; MIWI and MILI are mouse PIWI proteins and EfPiwi is from a freshwater sponge; tags in brackets are library labels; higher = faster piRNA-guided slicing of the target
Procedure, shortened: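 Sequencing of uncleaved targets, normalised to depth and to weakly complementary targets, was the readout of this Cleave-'n-Seq assay. A transcribed, DNA-blocked target RNA library (0.1 nM) was mixed with 1 nM active affinity-purified piRISC carrying one synthetic guide, with or without 500 nM GTSF1 partner protein, in HEPES–potassium acetate buffer at 33 °C for 0–8 or 0–960 min. Three trials were pooled, k3 was capped at 0.0001 min^-1, and a burst-and-steady-state fit gave the pre-steady-state cleavage rate.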

| Sequence | pre-steady-state target cleavage rate |
| --- | --- |
| UCCUCCUACAGCUUGCAUAGUAUUUACUUA | 0.0042 ± 0.0034 |
| UCCUGGAUGUCGAUGCAUACUAUUAAGUUA | < 0.0001 |
| UCCUGGAUGAGCUUCGCAUAGUAUUUAGUUA | 0.0219 ± 0.0059 |
| UCCUGGAUGUCGUUGCAAACUAUUUAGUUA | < 0.0001 |
| UCCUGGAUCAGCAAGCAUAGUAUUUAGUUA | 0.0107 ± 0.0038 |
| UCCUGCUACUGCUUGCAUAGUAAUUAGUUA | 0.00587 ± 0.0019 |
| UCCUGGAACAGCUUGCAUAGUACUUAGUUA | 0.0218 ± 0.0069 |
| UCCUGGAUGAGCUAGCAUAGUAUUUAGUUA | 0.00597 ± 0.002 |
| UCCUGCUACAGCUUGCAUAGUUAUUAGAAA | 0.00309 ± 0.0025 |
| UCCUCCUACAGCUUGCUUAGUAUUUACUUA | 0.00381 ± 0.003 |
| UCCUGGAUGAGCUUGCAUAGUAUUUAGGUUA | 0.0031 ± 0.002 |
| UCCUGGUAGAGCAUGCAUAGUAUUUAGUUA | 0.0134 ± 0.004 |
| UCCUGGAACACCUUGCAUUGUAUUUAGUUA | 0.00411 ± 0.0026 |
| UCCUGGAACAGCUUGCAUAGUAAUUUAGUUA | 0.00753 ± 0.0023 |
| UCCUGGAUCAGCUUGCAUUGUAUUUAGUUA | 0.0179 ± 0.0038 |
| UCCUGGAUGUGCUUGCAUAGUAUUUAGCUA | 0.00363 ± 0.0021 |
| UCCUGGAUGUCGAACCAUCGUAUUUAGUUA | < 0.0001 |
| UCCUGGAUGUCGAACGUAUCUAGUUUAGUUA | < 0.0001 |
| UCCUGGAUGUCGAACGUAAGUAUUUCAGUUA | < 0.0001 |
| UCCUGCUACAGCUUGCAUAGUAUAUUAGUUA | 0.0185 ± 0.0079 |

| Sequence | pre-steady-state target cleavage rate |
| --- | --- |
| UCCUGGAUGUGCUUCCAUAGUAUUUAGAAA | 0.00625 ± 0.0039 |
| UCCUGGAACUCCUUGCAUAGUAUUUAGAAA | 0.00313 ± 0.0019 |
| UCCUGCUACAGCUUCGAUAGUAUUUAGUUA | 0.00756 ± 0.0026 |
| UCCUGGAUGAGCUUGCAUAGUAGUUUAGUUA | 0.00964 ± 0.0035 |
| UCCUGGAACUGCUUGCAUAGUAAUUAGUUA | 0.0039 ± 0.0028 |
| UCCUGGAACAGGUAGCAUAGUAUUUAGUUA | 0.00892 ± 0.0028 |
| UCCUGGAUGUCGAACCAUGGUAUUUAGUUA | < 0.0001 |
| UCCUGGAUCAGCUUGCAUAGAAUUUAGUUA | 0.00327 ± 0.0015 |
| UCCUGCUACAGCUUCCAUAGUAUUUUCAAA | 0.0032 ± 0.0021 |
| UCCUGGAUGUCGUUCCAUAGUAAUUAGUUA | < 0.0001 |
| UCCUGGAUGAGCUUGGAUAGUAUUUAGAAA | 0.00463 ± 0.0034 |
| UCCUGGAUCAGCUUGCAUAGUAUUGUAGUUA | 0.00652 ± 0.0027 |
| UCCUGGAUCAGCUUGCGAUAGUAUUUAGUUA | 0.00281 ± 0.0027 |
| UCCUGGAUCAGCUUGCAUAGUAUUUAGUUC [g2:g22:cont:t1C] | 0.0501 ± 0.011 |
| UCCUGCUACAGCUUGCAUAGUAUUUAGUUUA | 0.0608 ± 0.016 |
| UCCUGGAUGUCGAACGUAUCUAUUAUAGUUA | < 0.0001 |
| UCCUCCUACAGCUUGCAUAGUAUUUCAGUUA | 0.00437 ± 0.0022 |
| UCCUGGAUGUCGAACGUAUCUAUUUUCUUA | < 0.0001 |
| UCCUGGAACAGCUUCCAUAGUAUUUAGAUA | 0.00228 ± 0.0017 |
| UCCUCCUACACCUUGCAUAGUAUUUAGUAA | 0.00625 ± 0.003 |
